FMDV inh: blocks foot and mouth disease virus. 410,000 compounds, 1.2% hits. AID 1159524. FMDV antiviral cell-based qHTS. Potency, µM (top dose mostly 57.9 µM), without a hit: at the top dose activity change, negative = inhibition, actives largely listed as inhibitors; calls by dose curve; tested in HEK293T cells; note: read-out not given here; potency is the fitted concentration of half-maximal effect; nearly all actives have a fitted effect of over 45% in size
VACV mCherry inh: vaccinia inhibition (mCherry reporter) | Potency, µM (doses to about 36.5 µM), inactives show at the highest dose activity change, negative = inhibition, hits mostly inhibitors | 310,000 compounds, 0.63% hits | Vaccinia virus mCherry reporter infection, fluorescence | AID 720579; calls by dose curve; tested in A549 cells; note: potency is the fitted concentration of half-maximal effect; nearly all actives have a fitted effect of over 35% in size
Marburg entry inh: inhibitors of Marburg virus binding or cell entry; Marburg virus pseudotyped entry inhibition, cell reporter; Potency, µM (top dose mostly 37.8 µM), for inactives: top-dose activity change, negative = inhibition, actives largely listed as inhibitors; 300,000 compounds, 1.8% hits; AID 540276; calls by dose curve; tested in HEK293 cells; note: potency is the fitted concentration of half-maximal effect
VACV Venus inh: vaccinia inhibition (Venus reporter) | Potency, µM (titrated, usually from 36.5 µM), for inactives: at the highest dose activity change, negative = inhibition, actives largely listed as inhibitors | 330,000 compounds, 0.46% hits | Vaccinia virus Venus reporter expression, fluorescence | AID 720580; calls by dose curve; tested in A549 cells; note: potency is the fitted concentration of half-maximal effect; nearly all actives have a fitted effect of over 30% in size
HCMV inh: human cytomegalovirus inhibition | HFF cells, HCMV-luciferase reporter, 72 h; active compounds read low | activity change, negative = inhibition, % at 57.5 µM | 410,000 compounds, 4.5% hits | AID 1259415; in the data active = activity change below about -60%; inconclusive = no clear call, values can overlap the other calls; inactive = above about -39%
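Screen run at 2 compound doses on HFFs infected with reporter HCMV, MOI 1 PFU/cell. Luciferase activity from cell lysates at 72 h post infection gave inhibition relative to buffer-only and Salinomycin wells.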
Lassa entry inh: inhibitors of Lassa virus binding or cell entry; AID 540256; 300,000 compounds, 1.2% hits; Potency, µM (top dose mostly 37.9 µM), for inactives: top-dose activity change, negative = inhibition, most hits filed as inhibitors; Lassa virus pseudotype entry inhibition, cell reporter; calls by dose curve; tested in HEK293 cells; note: potency is the fitted concentration of half-maximal effect; nearly all actives have a fitted effect of over 50% in size
An asterisk follows results filed as active; i = inactive; u = inconclusive; x = no result shown; ! = not active in a repeat; [ ] = remark or other dose. Rows were chosen to be rich in hits. Some 6.5% of all compounds tested hit in one or more screens of this group. % is set by controls: 0 for no effect and ±100 for the full control effect.

SMILES	FMDV inh	VACV mCherry inh	Marburg entry inh	VACV Venus inh	HCMV inh	Lassa entry inh
CCOc1cc(/C=N\Nc2ccc([N+](=O)[O-])cc2)ccc1OCC(=O)Nc1ccc(C)c(C)c1	-13%	x	0%	-1%	u	0%
COc1cccc(/C=N/Nc2ncnc3scc(-c4ccccc4)c23)c1O	-2%	2µM*	1.4µM*	u	-100*	5.2µM*
O=C(CSc1nnc2c(n1)[nH]c1ccccc12)Nc1nncs1	2%	-12%	-15%[46.1 µM]	-8%	22	2%[46.1 µM]
Cc1cc(=O)[nH]c2ccccc12	8%	-8%	u	1%	-11	5%
NC(=O)c1ccc(NC(=O)CCc2nc3ccccc3s2)cc1	0%	x	x	x	50	x
O/N=C/c1ccc2cccc(OCc3ccccc3)c2n1	-23%	x	x	x	-31	x
Cc1ccc(NC(=O)COc2ccc(-c3nn(C)c(=O)c4ccccc34)cc2)cc1	u	u	-19%[46.1 µM]	u	-7	-6%[46.1 µM]
CCOC(=O)c1ccc(NC(=O)CSc2ncc(S(=O)(=O)c3ccc(C)c(Cl)c3)c(=O)[nH]2)cc1	3%	-5%	x	9%	10	-12%[46.1 µM]
Cc1cc2ncn(S(=O)(=O)c3ccc(S(N)(=O)=O)cc3)c2cc1C	-17%	x	x	x	56	x
O=S(=O)(NCCN1CCCC1)c1ccc(Br)cc1	-15%	x	x	x	8	x
Clc1ccc(Cl)c(OCCCCN2CCNCC2)c1	-6%	-7%	11µM*	-20%	83	u
O=C(CCNC(=O)c1ccc(Br)cc1)Nc1cc(Cl)ccc1-n1cncn1	7%	2%	2%[46.1 µM]	-5%	25	8%
C=CS(=O)(=O)N(Cc1ccccc1)[C@H](CO)CC(C)C	-30%	u	x	1.1µM*	1	x
Cc1ccc(S(=O)(=O)N2CCOCC2)cc1C(=O)Nc1nc(-c2ccccn2)cs1	u	u	u	u	-87*	-29%
NC(Cc1ccc(C(F)(F)F)cc1)c1csc(Nc2nncc3ccccc23)n1 (centres undefined)	-24%	u	x	u	-104*	x
CCCCNc1c(-c2ccc(OC)c(SC(C)CC)c2)nc2cc(C)ccn12 (centres undefined)	28µM*	25µM*	x	u	-79*!	x
Cn1nc(C(F)(F)F)c(-c2ccc(Br)cc2)c1NC(=O)Nc1ccc(F)cc1F	-25%	-5%	u	u	-92*	u
Cc1sc(NC(=O)c2ccccc2)c(C(c2ccccn2)N2CCN(CCO)CC2)c1C (centres undefined)	-29%	u	u	u	-62*	-11%
O=C(/C=C/c1ccc([N+](=O)[O-])s1)N1CCCCC1	4%	u	8.9µM*	14µM*	u	u
S=c1nc[nH]c2c1ncn2C1CCCO1 (centres undefined)	-13%	11µM*	u	u	16	u
Cc1cccc(N2C(=O)NC(=O)/C(=C\c3cccn3-c3ccc(Cl)cc3)C2=O)c1	10µM*	x	u	u	-102*	u
N/C(=N\c1nc2ccccc2o1)NC(=O)c1ccccc1Br	-15%	i	u	-12%	4	-14%[46.1 µM]
O=C(NCCCN1CCCC1)c1cc2c(Cl)nc3ccccc3c2s1	-2%	i	10µM*	u	-35	u
COc1cc([C@@H]2c3cc4c(cc3C[C@H]3COC(=O)[C@@H]32)OCO4)cc(OC)c1O	x	10µM*	x	u	x	x
CNc1cc(C(=O)Nc2cccc(OCc3ccccc3)c2)ncn1	27%	30%	x	-4%	48	x
SMILES	FMDV inh	VACV mCherry inh	Marburg entry inh	VACV Venus inh	HCMV inh	Lassa entry inh
CC12CCC(O)CC1CCC1C2CCC2(C)C(C3=CC(=O)OC3)C(O)CC12O (centres undefined)	u	1.3µM*	0.63µM*	1.8µM*	-97*	3.2µM*
CCCn1c(N)c(C(=O)CSc2nc(C)cs2)c(=O)n(C)c1=O	0%	-1%[1.46 µM]	10µM*	u	-39	-24%
Cc1ccc2c(=O)cc(C(=O)Nc3nc4ccc(Cl)cc4s3)oc2c1C	-6%	-12%	11%[46.1 µM]	-9%	12	-1%[46.1 µM]
CCn1c(=O)c(C(=O)CN(C)Cc2ccc(F)cc2)c(N)n(Cc2ccccc2)c1=O	-28%	-3%	10µM*	-10%	-31	-34%
COc1ccccc1C(=O)Nc1c(C(=O)N(CCN(C)C)Cc2ccco2)oc2ccccc12	u	-22%	x	-15%	-82*!	29%[46.1 µM]
CC1CC(C)CN(S(=O)(=O)c2ccc(NC(=O)C3CSC4(C)CCC(=O)N34)cc2)C1 (centres undefined)	-2%	-8%	-30%	-25%	-21	u
Cc1cc(Nc2cccc(Cl)c2)nc2ccc(NC(=O)Cc3c(F)cccc3Cl)cc12	-3%	-10%	x	-18%	-40	-13%[46.1 µM]
Cc1nc(N=C(N)N)nc2ccccc12	u	-17%	u	-17%	-81*	u
O=C(CSc1nc(C2CCCCC2)nc2ccccc12)NCc1ccco1	u	u	-17%[46.1 µM]	u	-102*	5%
O=C(NCc1ccccc1)c1ccc(CNS(=O)(=O)c2ccc(Br)cc2)cc1	-2%	-13%	11%[46.1 µM]	-9%	22	-1%[46.1 µM]
Cc1ccc(C(C)C)c(OCC(O)CN2CCN(c3ccccc3F)CC2)c1 (centres undefined)	-25%	-19%	x	-22%	u	24%[46.1 µM]
Cc1c(O)ccc2c(CN3CCN(Cc4ccccc4)CC3)cc(=O)oc12	u	x	x	x	-62*	x
N#Cc1c(C(F)(F)F)cc(-c2cccs2)nc1SCC(=O)Nc1cccc(Br)c1	0%	u	-20%[46.1 µM]	u	-70*	1%[46.1 µM]
Cc1ccc(NS(=O)(=O)c2ccc(C(=O)N3CCN(c4ccccn4)CC3)cc2)cc1	18µM*	x	-24%	-27%	u	-14%
CC1CC(C)CN(CCOCCSc2ccc(Cl)cc2)C1 (centres undefined)	20%	i	7.1µM*	-27%	1	u
COc1ccc(NC(=O)c2cc3c(CO)cnc(C)c3oc2=Nc2cccc(C)c2)c(OC)c1	-7%	-2%	25%[46.1 µM]	-23%	-24	16%[46.1 µM]
Cc1cc(C)n(-c2ccc(C(=O)Nc3ccc(N4CCOCC4)cc3)cc2)n1	4%	x	2%	u	-32	4%
Cn1c(=O)[nH]c(=O)c2c1nc(N1CCNCC1)n2Cc1ccccc1Cl	2%	x	x	x	-4	x
O=C(Nc1nc(-c2cccs2)cs1)c1cccc(S(=O)(=O)N2CCCCCC2)c1	3%	u	u	u	95	-16%
COCCNC(=S)N/N=C1\CC(C)CC(C)(C)C1 (centres undefined)	-16%	-18%	-17%	11%	-76*	-7%
Cc1ccc2nc(SCc3nc4c(cnn4-c4ccccc4)c(=O)[nH]3)[nH]c2c1	11µM*	-18%	u	-11%	-83*	u

High-throughput results deposited in PubChem BioAssay by National Center for Advancing Translational Sciences (NCATS).
